Screen size: about 5,500 compounds; about 2,000 (36%) were called active. Inconclusive results (about 18%) are left out. Cut-off read from the data, not from the text of the source: active = normalized growth mostly below about 0.91 (no sharp cut-off); inconclusive = no clear call, values can overlap the other calls; inactive = mostly above about 0.92. Some of the results follow.
Assay: chemical genetic growth profiling, strain panel (AID 1159580);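 note: tested at 20 µM; growth read once vehicle control cultures reached saturation at 30 °C; 1 = growth at the plate median or of vehicle wells; lower values mean less growth of the strain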
Conditions: growth OD

Measured: normalized growth

NC(=O)c1ccc[n+]([C@@H]2O[C@H](COP(=O)([O-])OP(=O)(O)OC[C@H]3O[C@@H](n4cnc5c(N)ncnc54)[C@H](OP(=O)(O)O)[C@@H]3O)[C@@H](O)[C@H]2O)c1
inactive: S. cerevisiae deletion strains, locus YAL013W, strain DEP1, stronger effect = lower value 1.02 | S. cerevisiae deletion strains, locus YBR021W, strain FUR4, stronger effect = lower value 1 | S. cerevisiae deletion strains, locus YBR229C, strain ROT2, stronger effect = lower value 1.03 | S. cerevisiae deletion strains, locus YCL029C, strain bik1, stronger effect = lower value 1 | S. cerevisiae deletion strains, locus YDL035C, strain GPR1, stronger effect = lower value 1.06 | S. cerevisiae deletion strains, locus YDL074C, strain BRE1, stronger effect = lower value 1.02 | S. cerevisiae deletion strains, locus YDL101C, strain DUN1, stronger effect = lower value 1.02 | S. cerevisiae deletion strains, locus YDL134C, strain PPH21, stronger effect = lower value 1.02 | S. cerevisiae deletion strains, locus YDL185W, strain tfp1, stronger effect = lower value 0.994 | S. cerevisiae deletion strains, locus YDL192W, strain arf1, stronger effect = lower value 1.01 | S. cerevisiae deletion strains, locus YDR101C, strain arx1, stronger effect = lower value 1.01 | S. cerevisiae deletion strains, locus YDR150W, strain NUM1, stronger effect = lower value 1.02 | S. cerevisiae deletion strains, locus YDR162C, strain NBP2, stronger effect = lower value 1.03 | S. cerevisiae deletion strains, locus YDR318W, strain mcm21, stronger effect = lower value 1.01 | S. cerevisiae deletion strains, locus YDR388W, stronger effect = lower value 0.985 | S. cerevisiae deletion strains, locus YDR502C, strain sam2, stronger effect = lower value 1.03 | S. cerevisiae deletion strains, locus YEL061C, strain CIN8, stronger effect = lower value 1.02 | S. cerevisiae deletion strains, locus YER110C, stronger effect = lower value 1 | S. cerevisiae deletion strains, locus YER155C, strain BEM2, stronger effect = lower value 1 | S. cerevisiae deletion strains, locus YER167W, strain BCK2, stronger effect = lower value 1.04 | S. cerevisiae deletion strains, locus YGL078C, strain dbp3, stronger effect = lower value 0.995 | S. cerevisiae deletion strains, locus YGL086W, strain mad1, stronger effect = lower value 1.04 | S. cerevisiae deletion strains, locus YGL248W, strain PDE1, stronger effect = lower value 1.02 | S. cerevisiae deletion strains, locus YGR078C, strain PAC10, stronger effect = lower value 1.04 | S. cerevisiae deletion strains, locus YGR135W, strain pre9, stronger effect = lower value 1.02 | S. cerevisiae deletion strains, locus YGR229C, strain SMI1, stronger effect = lower value 1.03 | S. cerevisiae deletion strains, locus YGR252W, strain gcn5, stronger effect = lower value 1.03 | S. cerevisiae deletion strains, locus YHR030C, strain SLT2, stronger effect = lower value 1.01 | S. cerevisiae deletion strains, locus YHR079C, strain IRE1 (second series), stronger effect = lower value 1.01 | S. cerevisiae deletion strains, locus YHR094C, strain hxt1, stronger effect = lower value 0.995 | S. cerevisiae deletion strains, locus YHR129C, strain ARP1, stronger effect = lower value 1.02 | S. cerevisiae deletion strains, locus YHR200W, strain rpn10, stronger effect = lower value 1 | S. cerevisiae deletion strains, locus YIL066C, strain RNR3, stronger effect = lower value 1.03 | S. cerevisiae deletion strains, locus YIL073C, strain SPO22, stronger effect = lower value 1.02 | S. cerevisiae deletion strains, locus YIL125W, strain kgd1, stronger effect = lower value 0.981 | S. cerevisiae deletion strains, locus YIR030C, strain dcg1, stronger effect = lower value 0.996 | S. cerevisiae deletion strains, locus YJL095W, strain BCK1, stronger effect = lower value 1.03 | S. cerevisiae deletion strains, locus YJL134W, strain LCB3, stronger effect = lower value 1.01 | S. cerevisiae deletion strains, locus YJL168C, strain set2, stronger effect = lower value 0.996 | S. cerevisiae deletion strains, locus YJL187C, strain SWE1 (second series), stronger effect = lower value 1.03 | S. cerevisiae deletion strains, locus YJR043C, strain POL32, stronger effect = lower value 1.03 | S. cerevisiae deletion strains, locus YJR075W, strain HOC1, stronger effect = lower value 1.05 | S. cerevisiae deletion strains, locus YKL009W, strain mrt4, stronger effect = lower value 1.02 | S. cerevisiae deletion strains, locus YKL068W, stronger effect = lower value 0.999 | S. cerevisiae deletion strains, locus YKL085W, strain MDH1 (second series), stronger effect = lower value 0.99 | S. cerevisiae deletion strains, locus YKL085W, strain MDH1, stronger effect = lower value 0.99 | S. cerevisiae deletion strains, locus YKL190W, strain CNB1, stronger effect = lower value 1.01 | S. cerevisiae deletion strains, locus YKR001C, strain vps1, stronger effect = lower value 0.996 | S. cerevisiae deletion strains, locus YLR039C, strain RIC1, stronger effect = lower value 1.04 | S. cerevisiae deletion strains, locus YLR058C, strain SHM2, stronger effect = lower value 1.02 | S. cerevisiae deletion strains, locus YLR102C, strain apc9, stronger effect = lower value 0.99 | S. cerevisiae deletion strains, locus YLR262C, strain YPT6, stronger effect = lower value 1.08 | S. cerevisiae deletion strains, locus YLR268W, strain sec22, stronger effect = lower value 0.949 | S. cerevisiae deletion strains, locus YLR330W, strain CHS5, stronger effect = lower value 1.01 | S. cerevisiae deletion strains, locus YLR342W, strain FKS1 (second series), stronger effect = lower value 1.04 | S. cerevisiae deletion strains, locus YLR371W, strain rom2, stronger effect = lower value 0.987 | S. cerevisiae deletion strains, locus YLR418C, strain cdc73, stronger effect = lower value 1.04 | S. cerevisiae deletion strains, locus YML016C, strain PPZ1, stronger effect = lower value 1.02 | S. cerevisiae deletion strains, locus YML032C, strain rad52, stronger effect = lower value 0.979 | S. cerevisiae deletion strains, locus YML124C, strain tub3, stronger effect = lower value 0.991 | S. cerevisiae deletion strains, locus YMR078C, strain ctf18, stronger effect = lower value 0.995 | S. cerevisiae deletion strains, locus YMR223W, strain ubp8, stronger effect = lower value 1.04 | S. cerevisiae deletion strains, locus YMR263W, strain SAP30, stronger effect = lower value 1.04 | S. cerevisiae deletion strains, locus YMR307W, strain GAS1, stronger effect = lower value 1.07 | S. cerevisiae deletion strains, locus YNL067W, strain RPL9B, stronger effect = lower value 1.04 | S. cerevisiae deletion strains, locus YNL128W, strain TEP1, stronger effect = lower value 1.05 | S. cerevisiae deletion strains, locus YNL153C, strain GIM3, stronger effect = lower value 1.02 | S. cerevisiae deletion strains, locus YNL233W, strain BNI4, stronger effect = lower value 1.03 | S. cerevisiae deletion strains, locus YNL250W, strain rad50, stronger effect = lower value 0.995 | S. cerevisiae deletion strains, locus YNL271C, strain bni1, stronger effect = lower value 0.993 | S. cerevisiae deletion strains, locus YNL298W, strain CLA4, stronger effect = lower value 0.989 | S. cerevisiae deletion strains, locus YNL307C, strain MCK1, stronger effect = lower value 1.01 | S. cerevisiae deletion strains, locus YNL322C, strain KRE1, stronger effect = lower value 1.01 | S. cerevisiae deletion strains, locus YNR052C, strain pop2, stronger effect = lower value 0.991 | S. cerevisiae deletion strains, locus YOL006C, strain TOP1, stronger effect = lower value 1.03 | S. cerevisiae deletion strains, locus YOL012C, strain htz1 0.919 | S. cerevisiae deletion strains, locus YOL147C, strain pex11, stronger effect = lower value 0.995 | S. cerevisiae deletion strains, locus YOR061W, strain CKA2, stronger effect = lower value 1.02 | S. cerevisiae deletion strains, locus YOR069W, strain VPS5, stronger effect = lower value 1.01 | S. cerevisiae deletion strains, locus YOR136W, strain idh2, stronger effect = lower value 1.01 | S. cerevisiae deletion strains, locus YOR144C, strain elg1, stronger effect = lower value 0.984 | S. cerevisiae deletion strains, locus YOR184W, strain ser1, stronger effect = lower value 1.02 | S. cerevisiae deletion strains, locus YOR316C, strain cot1, stronger effect = lower value 0.997 | S. cerevisiae deletion strains, locus YPL055C, strain LGE1, stronger effect = lower value 1.05 | S. cerevisiae deletion strains, locus YPL241C, strain CIN2, stronger effect = lower value 1.02 | S. cerevisiae deletion strains, locus YPR119W, strain clb2, stronger effect = lower value 0.986 | S. cerevisiae deletion strains, locus YPR141C, strain kar3, stronger effect = lower value 0.978 | S. cerevisiae deletion strains, locus YPR163C, strain tif3, stronger effect = lower value 0.997 | S. cerevisiae deletion strains, locus YPR167C, strain met16, stronger effect = lower value 0.99 | S. cerevisiae deletion strains, strain wtn01, stronger effect = lower value 1 | S. cerevisiae strains, strain wild type, stronger effect = lower value 1.03

Source: PubChem BioAssay AID1159580 (chemical genetic matrix, 2015)
